We go through five sequences from paper PMC8384837, “Expanding the binding specificity for RNA recognition by a PUF domain”.

Holding throughout (experiment): yeast three-hybrid, YBZ-1, SC-Leu-His + 0.5 mM 3-AT, 4 days
What all share (details): tags: N-Gal4 AD-HA kept; label: inside an RPR1-promoter hybrid RNA with tandem MS2 sites; ssRNA

One test deals with PUM1 PUF domain R1-KPC (Homo sapiens, UniProt Q14671 828-1176, S863K;R864P;Q867C). A digest of the protocol:
(§1)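 Repeat regions from input (SC-Leu) and selection (SC-Leu-His + 0.5 mM 3-AT) plates were PCR-amplified and Illumina-sequenced after four days of growth. The cells were strain YBZ-1 with a LexA–MS2 coat fusion and a HIS3 reporter, co-expressing Pumilio-1 PUF domain libraries and matching RNA elements from a centromeric plasmid. The interaction score is the log change in variant frequency from input to selection, taken in log2 with a pseudocount of 1 for absent variants.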

A further test addresses PUM1 PUF domain R1-LRR (Homo sapiens, UniProt Q14671 828-1176, S863L;Q867R). In short, it runs like this: as §1
The target in a further test is PUM1 PUF domain R3-VRI (Homo sapiens, UniProt Q14671 828-1176, C935V;Q939I). In short, it runs like this: as §1
The next test has as its target PUM1 PUF domain R3-LWS (Homo sapiens, UniProt Q14671 828-1176, C935L;R936W;Q939S). In short, it runs like this:
as §1

A further test deals with PUM1 PUF domain R4-FGR (Homo sapiens, UniProt Q14671 828-1176, N971F;H972G;Q975R). A digest of the protocol: as §1
In a further test the target is PUM1 PUF domain R4-SPM (Homo sapiens, UniProt Q14671 828-1176, N971S;H972P;Q975M). A digest of the protocol:
as §1

Another test addresses PUM1 PUF domain R4-LHQ (Homo sapiens, UniProt Q14671 828-1176, N971L). A digest of the protocol: as §1
Another test deals with PUM1 PUF domain R4-HNS (Homo sapiens, UniProt Q14671 828-1176, N971H;H972N;Q975S). A digest of the protocol: as §1
The target of a further test is PUM1 PUF domain R4-GFW (Homo sapiens, UniProt Q14671 828-1176, N971G;H972F;Q975W). A digest of the protocol: as §1
The next test concerns the target PUM1 PUF domain R2-LWF (Homo sapiens, UniProt Q14671 828-1176, N899L;Y900W;Q903F). In short, it runs like this: as §1

For “GGCUAGAACUAGUGGAUCCCCCGGCGCCCGGCGGCUCGAGCCCGGGUAAGUGUAAAUUGUCUGCAUGCCGCCGGGCGCCAUGCCUGCAGGUCGACUCUAGAAAACAUG”, the binding signal in the test with PUM1 PUF domain R1-KPC is 4.34 log2 enrichment (interaction score); with PUM1 PUF domain R1-LRR it was 2.97 log2 enrichment (interaction score).

For the sequence “GGCUAGAACUAGUGGAUCCCCCGGCGCCCGGCGGCUCGAGCCCGGGUAAGUGUAAUUAGUCUGCAUGCCGCCGGGCGCCAUGCCUGCAGGUCGACUCUAGAAAACAUG”, the binding signal with PUM1 PUF domain R3-VRI was 0.57 log2 enrichment (interaction score); in the test with PUM1 PUF domain R3-LWS, 4.58 log2 enrichment (interaction score).

For the sequence “GGCUAGAACUAGUGGAUCCCCCGGCGCCCGGCGGCUCGAGCCCGGGUAAGUGUACAUAGUCUGCAUGCCGCCGGGCGCCAUGCCUGCAGGUCGACUCUAGAAAACAUG”, the binding signal with PUM1 PUF domain R4-FGR is 2.88 log2 enrichment (interaction score); with PUM1 PUF domain R4-SPM, 0.15 log2 enrichment (interaction score).

Regarding “GGCUAGAACUAGUGGAUCCCCCGGCGCCCGGCGGCUCGAGCCCGGGUAAGUGUAUAUAGUCUGCAUGCCGCCGGGCGCCAUGCCUGCAGGUCGACUCUAGAAAACAUG”, the binding signal is 6.92 log2 enrichment (interaction score) with PUM1 PUF domain R4-LHQ; 4.08 log2 enrichment (interaction score) with PUM1 PUF domain R4-HNS; 4.86 log2 enrichment (interaction score) with PUM1 PUF domain R4-GFW; 2.32 log2 enrichment (interaction score) in the test with PUM1 PUF domain R4-FGR; 3.22 log2 enrichment (interaction score) with PUM1 PUF domain R4-SPM.

As to “GGCUAGAACUAGUGGAUCCCCCGGCGCCCGGCGGCUCGAGCCCGGGUAAGUGUAAAAAGUCUGCAUGCCGCCGGGCGCCAUGCCUGCAGGUCGACUCUAGAAAACAUG”, the binding signal in the test with PUM1 PUF domain R2-LWF was 6.96 log2 enrichment (interaction score).
